A selection: hits, their analogues and other compounds. The true share with any hit is near 11%.
RGS12 GoLoco inh: qHTS Assay for Inhibitors of RGS12 GoLoco Motif Activity (Red Fluorophore); Potency, µM (top dose mostly 61.6 µM), inactives show top-dose activity, negative = inhibition, hits mostly inhibitors; Guanine nucleotide-binding protein G(i) subunit alpha-1 (Homo sapiens), P63096; 0.44% of 230,000 active; Gai1:RGS12 GoLoco peptide FP, rhodamine, 10 min; active = well fitted inhibition curve with a large enough effect, not every such curve was filed as active; inactive = no such curve, though single readings can be large or run the other way; also: potency is read from the fitted curve at half-maximal effect; % is scaled to controls: 0 for no effect and ±100 for the full control effect; nearly all actives have a fitted effect of over 30% in size
HttQ103 aggreg: qHTS Multiplex Assay to Identify Dual Action Probes in a Cell Model of Huntington: Aggregate Formation (GFP). 1.1% of 220,000 active. PC12 HttQ103-GFP aggregates, Acumen cytometry, 40 h. AID 1688, 2009. Potency, µM (series often up to 46.1 µM), for inactives: top-dose activity change, negative = inhibition, most hits filed as inhibitors; also: potency is read from the fitted curve at half-maximal effect; % is scaled to controls: 0 for no effect and ±100 for the full control effect; nearly all actives have a fitted effect of over 60% in size
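PC12 cells with ecdysone-inducible HTT exon1 Q103-GFP, induced by 100 nM tebufenozide, given compounds in a concentration series. GFP aggregates (1–25 um, 6 SD above background) counted in lysates by laser-scanning cytometry, 488 nm excitation.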
HPGD block: qHTS Assay for Inhibitors of HPGD (15-Hydroxyprostaglandin Dehydrogenase). purified HPGD, NADH fluorescence kinetic, PGE2 substrate. Potency, µM, inactives show top-dose activity change, negative = inhibition, actives largely listed as inhibitors. 4.3% of 150,000 active. 15-hydroxyprostaglandin dehydrogenase [NAD(+)] (Homo sapiens), P15428; active = well fitted inhibition curve with a large enough effect, not every such curve was filed as active; inconclusive = small, poorly fitted or top-dose-only effect, or another doubt; inactive = no such curve, though single readings can be large or run the other way; also: potency is read from the fitted curve at half-maximal effect; % is scaled to controls: 0 for no effect and ±100 for the full control effect
Target sequence (P15428 whole entry, looked up): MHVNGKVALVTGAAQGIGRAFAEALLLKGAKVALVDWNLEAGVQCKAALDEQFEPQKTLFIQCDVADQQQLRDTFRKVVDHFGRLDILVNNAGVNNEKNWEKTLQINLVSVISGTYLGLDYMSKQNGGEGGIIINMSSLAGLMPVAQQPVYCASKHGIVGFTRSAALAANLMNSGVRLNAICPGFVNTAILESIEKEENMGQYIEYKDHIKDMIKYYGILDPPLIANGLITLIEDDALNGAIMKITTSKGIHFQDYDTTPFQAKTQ
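NADH formation kinetics: reaction with 30 uM PGE2 and 1 mM NAD+ (final), 20 nM enzyme, Tris-HCl pH 8 with Tween 20, after 15 min compound preincubation at room temperature. Fluorescence change, last versus first of five reads.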
HTT cytoprotect: qHTS Multiplex Assay to Identify Dual Action Probes in a Cell Model of Huntington: Cytoprotection (ATP); PC12 HTT-Q103 induced, cytoprotection, ATP luminescence, 40 h; 0.14% of 230,000 active; Potency, µM (series often up to 56.4 µM), without a hit: cytoprotection (ATP increase), actives largely listed as activators; also: potency is read from the fitted curve at half-maximal effect; % of control where 0% means no effect; nearly all actives have a fitted effect of over 45% in size
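Readout: ATPlite luminescence (ATP level). Model: stable PC12, inducible Htt exon1 Q103-GFP. Inducer: tebufenozide, 100 nM final. Compounds: dose series. No G418 in medium.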
ALDH1A1 inh: qHTS Assay for Inhibitors of Aldehyde Dehydrogenase 1 (ALDH1A1) | Purified ALDH1A1, NADH fluorescence, propionaldehyde substrate | Potency, µM (doses to about 75.3 µM), inactives show at the highest dose activity, negative = inhibition, actives largely listed as inhibitors | 7.3% of 220,000 active; active = well fitted inhibition curve with a large enough effect, not every such curve was filed as active; inconclusive = small, poorly fitted or top-dose-only effect, or another doubt; inactive = no such curve, though single readings can be large or run the other way;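 also: potency is read from the fitted curve at half-maximal effect; plate controls were no enzyme wells and a reference inhibitor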
PNC assembly inh: High Content Assay for Compounds that inhibit the Assembly of the Perinucleolar Compartment. 3.1% of 140,000 active. PC3M PTB-GFP, PNC prevalence imaging, 16 h; hits give low values. activity change (PNC), negative = inhibition, % at 10 µM;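 active = readout at or below -70, meaning at least 70% loss of cells showing the perinucleolar compartment, a nuclear body marking cancer cells; inconclusive = readout between -30 and a set limit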;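 also: plate controls were DMSO wells for no effect and camptothecin positive control wells for full effect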
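PC3M cells stably expressing PTB-GFP, 750–1000 cells/well, treated 16 h at 37 °C with compound (23 nl of library stock), in duplicate. After paraformaldehyde fixation and Hoechst stain, imaged at 20x; PNC prevalence scored by image analysis.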
Active calls of the source: *; ? = inconclusive; nt = no result given; [ ] = another dose, or the depositor's remark. Unless noted, calls follow the shape of the dose curve; as a rule, active = well fitted curve in the direction sought with a large enough effect; inconclusive = small, poorly fitted or top-dose-only effect, or another doubt; inactive = no such curve, though single readings can be large; an effect the other way counts as inactive or inconclusive.

SMILES | RGS12 GoLoco inh | HttQ103 aggreg | HPGD block | HTT cytoprotect | ALDH1A1 inh | PNC assembly inh
CCOc1ccc(NC2=NCC(=O)N2CCc2ccccc2)cc1 | 5% | 10% | -12% | 4% | 25µM* | ?
CC1(C)CC(=O)C2=C(C1)N(c1ccc(F)cc1)C(=O)NC2(C(F)(F)F)C(F)(F)F | -3% | 2% | -7% | -4% | 10µM* | 20
CCOc1ccc(N2C(=O)C3C4C=CC(CC4)C3C2=O)c([N+](=O)[O-])c1 (centres undefined) | 0% | -1% | -21% | -18% | 28µM* | -10
COc1ccc(S(=O)(=O)Nc2ccccc2C(=O)Nc2nc(-c3ccc(F)cc3)cs2)cc1OC | 1% | 10µM* | ? | ? | ? | 3
C=CCNC(=S)Nc1ccc(Cl)cc1F | 3% | -5% | nt | -30% | 5% | nt
COc1ccc(C2CC(=O)N3C(=C2C#N)SCC3(O)c2ccccc2)cc1 (centres undefined) | 194% | ? | -19% | -48% | ? | 8
O=C1C2C3C=CC(C2C(=O)N1C1CCCCC1)C1C(=O)N(C2CCCCC2)C(=O)C31 (centres undefined) | 0% | 27% | -1% | 4% | 2.8µM* | -2
CC(=O)Nc1ccc(C2=NN(Cc3nnc(-c4ccccc4)o3)C(=O)SC2)cc1 | 7% | -8% | 5µM* | nt | -10% | -15
Clc1ccc(N2COC3c4cccc5cccc(c45)C32)cc1 (centres undefined) | 4% | -10% | -13% | 17%[10 µM] | -12% | -100*
CCCCOc1ncnc2c1[nH]c1ccc(F)cc12 | -2% | 3.2µM* | -27% | -64%[0.074 µM] | -7% | -26
O=C1CCCN1CCCN1C(=O)N[C@@H](Cc2ccccc2)C1=O | 2% | 3% | -11% | 4% | 4% | -5
COc1ccc(C)cc1NC(=O)NCc1ccc(F)cc1 | 3% | 15% | nt | -36% | -3% | nt
Cc1ccc(OCC(=O)NCc2ccco2)cc1C | 14% | 14% | 20µM* | -16% | ? | ?
CC(C)(O)C(=O)O | 4% | nt | -10% | -13% | ? | nt
O=C(c1cc(-c2ccco2)on1)N1CCN(c2ccccc2)CC1 | 0% | 16% | -18% | -4% | 14µM* | 5
Cc1ccc(-n2c(SCC(=O)NCc3ccco3)nc3sc(C)c(C)c3c2=O)cc1 | -1% | -1% | ? | -3% | -5% | -7
O=C(Nc1ccccc1F)NC1CCN(Cc2nnnn2Cc2ccc(F)cc2)CC1 | 6% | 7% | -9% | 0%[10 µM] | -4% | 29
CCOc1ccc2nc(NC(=S)N(C)C)sc2c1 | -6% | -18% | 14µM* | -51% | 25µM* | 36
CO[C@H]1COC(=O)[C@H]2CCCN2C(=O)C/C=C\[C@@H](C)[C@H](OC)COC(=O)C/C=C\[C@@H]1C | nt | nt | nt | -7%[10 µM] | 6%[13.5 µM] | nt
CC(C(=O)OCc1nnc(-c2ccccc2)o1)N1C(=O)C2CCCCC2C1=O (centres undefined) | 39% | -6% | nt | -28% | ? | nt
O=C(Cc1cccs1)NCc1cccc(F)c1 | 6% | -1% | nt | -41% | 9% | nt
COc1cccc(NC(=O)CN2C(=O)C3(OCCCO3)c3ccccc32)c1 | 3% | 10% | 0% | -3%[0.074 µM] | ? | -3
Cn1c(NC(=O)Cc2cccc3ccccc23)cc(=O)n(C)c1=O | 2% | 6% | nt | -39% | 14µM* | nt
c1ccc(CSc2nnnn2-c2cccc3ccccc23)nc1 | 3% | -12% | -4% | -8% | 20µM* | ?
O=C(C1CCN(c2nnnn2-c2ccccc2)CC1)N1CCN(c2ccccc2)CC1 | -8% | 4% | -3% | 1%[10 µM] | 10µM* | -19
CN(C(=O)c1cccs1)c1ccc(OCC(=O)Nc2ccc(C(=O)O)cc2)cc1 | -14% | ? | nt | 0.89µM* | nt | nt

From PubChem BioAssay
